biological target: AgAbp1; test: SPOT peptide array binding signal intensity (averaged, normalized) (arbitrary units (background-subtracted, floor 0; scale differs between SH3 domains)); higher = stronger binding of the SH3 domain to the peptide
How it was run: (§1)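 GST-SH3 fusions from four yeast species, purified on glutathione Sepharose, were incubated at 10 μg/ml overnight at 4°C on membranes of synthetic 15-mer peptides in which cysteines were replaced with serines. Binding signal is the normalized, background-subtracted spot intensity averaged over replicates, in domain-specific arbitrary units.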

Binder | SPOT peptide array binding signal intensity
VNIPSPSSSPPPIPK | 8

biological target: AgBbc1; test: as above
How it was run: as §1

Binder | SPOT peptide array binding signal intensity
VNIPSPSSSPPPIPK | ≤ 0

biological target: AgBem1-D1; test: as above
How it was run: as §1

Binder | SPOT peptide array binding signal intensity
VNIPSPSSSPPPIPK | 28

biological target: AgBzz1-D1; test: as above
How it was run: as §1

Binder | SPOT peptide array binding signal intensity
VNIPSPSSSPPPIPK | ≤ 0

biological target: AgBzz1-D2; test: as above
How it was run: as §1

Binder | SPOT peptide array binding signal intensity
VNIPSPSSSPPPIPK | 5

biological target: AgCyk3; test: as above
How it was run: as §1

Binder | SPOT peptide array binding signal intensity
VNIPSPSSSPPPIPK | 0.5

biological target: AgFus1; test: as above
How it was run: as §1

Binder | SPOT peptide array binding signal intensity
VNIPSPSSSPPPIPK | 0.5

biological target: AgHof1; test: as above
How it was run: as §1

Binder | SPOT peptide array binding signal intensity
VNIPSPSSSPPPIPK | ≤ 0

biological target: AgHse1; test: as above
How it was run: as §1

Binder | SPOT peptide array binding signal intensity
VNIPSPSSSPPPIPK | 20.5

biological target: AgLsb1; test: as above
How it was run: as §1

Binder | SPOT peptide array binding signal intensity
VNIPSPSSSPPPIPK | ≤ 0

biological target: AgLsb4; test: as above
How it was run: as §1

Binder | SPOT peptide array binding signal intensity
VNIPSPSSSPPPIPK | ≤ 0

biological target: AgMyo5; test: as above
How it was run: as §1

Binder | SPOT peptide array binding signal intensity
VNIPSPSSSPPPIPK | 2570

biological target: AgNbp2; test: as above
How it was run: as §1

Binder | SPOT peptide array binding signal intensity
VNIPSPSSSPPPIPK | ≤ 0

biological target: AgRvs167; test: as above
How it was run: as §1

Binder | SPOT peptide array binding signal intensity
VNIPSPSSSPPPIPK | 0.5

biological target: AgSho1; test: as above
How it was run: as §1

Binder | SPOT peptide array binding signal intensity
VNIPSPSSSPPPIPK | ≤ 0

biological target: AgSla1-D1-D2; test: as above
How it was run: as §1

Binder | SPOT peptide array binding signal intensity
VNIPSPSSSPPPIPK | 8

biological target: AgSla1-D3; test: as above
How it was run: as §1

Binder | SPOT peptide array binding signal intensity
VNIPSPSSSPPPIPK | ≤ 0

biological target: CaAbp1-D1; test: as above
How it was run: as §1

Binder | SPOT peptide array binding signal intensity
VNIPSPSSSPPPIPK | 5

biological target: CaAbp1-D2; test: as above
How it was run: as §1

Binder | SPOT peptide array binding signal intensity
VNIPSPSSSPPPIPK | 9

biological target: CaBbc1; test: as above
How it was run: as §1

Binder | SPOT peptide array binding signal intensity
VNIPSPSSSPPPIPK | ≤ 0

biological target: CaBem1-D1; test: as above
How it was run: as §1

Binder | SPOT peptide array binding signal intensity
VNIPSPSSSPPPIPK | 10

biological target: CaBzz1-D1; test: as above
How it was run: as §1

Binder | SPOT peptide array binding signal intensity
VNIPSPSSSPPPIPK | 34

biological target: CaBzz1-D2; test: as above
How it was run: as §1

Binder | SPOT peptide array binding signal intensity
VNIPSPSSSPPPIPK | 4.75

biological target: CaCyk3; test: as above
How it was run: as §1

Binder | SPOT peptide array binding signal intensity
VNIPSPSSSPPPIPK | ≤ 0

biological target: CaFus1; test: as above
How it was run: as §1

Binder | SPOT peptide array binding signal intensity
VNIPSPSSSPPPIPK | 47.5

biological target: CaHof1; test: as above
How it was run: as §1

Binder | SPOT peptide array binding signal intensity
VNIPSPSSSPPPIPK | 0.5

biological target: CaHse1; test: as above
How it was run: as §1

Binder | SPOT peptide array binding signal intensity
VNIPSPSSSPPPIPK | ≤ 0

biological target: CaLsb1; test: as above
How it was run: as §1

Binder | SPOT peptide array binding signal intensity
VNIPSPSSSPPPIPK | ≤ 0

biological target: CaLsb4; test: as above
How it was run: as §1

Binder | SPOT peptide array binding signal intensity
VNIPSPSSSPPPIPK | ≤ 0

biological target: CaMyo5; test: as above
How it was run: as §1

Binder | SPOT peptide array binding signal intensity
VNIPSPSSSPPPIPK | 1400

biological target: CaNbp2; test: as above
How it was run: as §1

Binder | SPOT peptide array binding signal intensity
VNIPSPSSSPPPIPK | 19.5

biological target: CaRvs167; test: as above
How it was run: as §1

Binder | SPOT peptide array binding signal intensity
VNIPSPSSSPPPIPK | ≤ 0

biological target: CaRvs167-3; test: as above
How it was run: as §1

Binder | SPOT peptide array binding signal intensity
VNIPSPSSSPPPIPK | 2.25

biological target: CaSho1; test: as above
How it was run: as §1

Binder | SPOT peptide array binding signal intensity
VNIPSPSSSPPPIPK | 2

biological target: CaSla1-D1-D2; test: as above
How it was run: as §1

Binder | SPOT peptide array binding signal intensity
VNIPSPSSSPPPIPK | ≤ 0

biological target: CaSla1-D3; test: as above
How it was run: as §1

Binder | SPOT peptide array binding signal intensity
VNIPSPSSSPPPIPK | 1.25

biological target: ScAbp1; test: as above
How it was run: as §1

Binder | SPOT peptide array binding signal intensity
VNIPSPSSSPPPIPK | ≤ 0

biological target: ScBbc1; test: as above
How it was run: as §1

Binder | SPOT peptide array binding signal intensity
VNIPSPSSSPPPIPK | 1

biological target: ScBem1-D1; test: as above
How it was run: as §1

Binder | SPOT peptide array binding signal intensity
VNIPSPSSSPPPIPK | ≤ 0

biological target: ScBzz1-D1; test: as above
How it was run: as §1

Binder | SPOT peptide array binding signal intensity
VNIPSPSSSPPPIPK | ≤ 0

biological target: ScBzz1-D2; test: as above
How it was run: as §1

Binder | SPOT peptide array binding signal intensity
VNIPSPSSSPPPIPK | 6

biological target: ScCyk3; test: as above
How it was run: as §1

Binder | SPOT peptide array binding signal intensity
VNIPSPSSSPPPIPK | ≤ 0

biological target: ScFus1; test: as above
How it was run: as §1

Binder | SPOT peptide array binding signal intensity
VNIPSPSSSPPPIPK | ≤ 0

biological target: ScHof1; test: as above
How it was run: as §1

Binder | SPOT peptide array binding signal intensity
VNIPSPSSSPPPIPK | ≤ 0

biological target: ScHse1; test: as above
How it was run: as §1

Binder | SPOT peptide array binding signal intensity
VNIPSPSSSPPPIPK | 35

biological target: ScLsb1; test: as above
How it was run: as §1

Binder | SPOT peptide array binding signal intensity
VNIPSPSSSPPPIPK | ≤ 0

biological target: ScLsb2; test: as above
How it was run: as §1

Binder | SPOT peptide array binding signal intensity
VNIPSPSSSPPPIPK | ≤ 0

biological target: ScLsb3; test: as above
How it was run: as §1

Binder | SPOT peptide array binding signal intensity
VNIPSPSSSPPPIPK | ≤ 0

biological target: ScLsb4; test: as above
How it was run: as §1

Binder | SPOT peptide array binding signal intensity
VNIPSPSSSPPPIPK | ≤ 0

biological target: ScMyo3; test: as above
How it was run: as §1

Binder | SPOT peptide array binding signal intensity
VNIPSPSSSPPPIPK | 3090

biological target: ScMyo5; test: as above
How it was run: as §1

Binder | SPOT peptide array binding signal intensity
VNIPSPSSSPPPIPK | 2780

biological target: ScNbp2; test: as above
How it was run: as §1

Binder | SPOT peptide array binding signal intensity
VNIPSPSSSPPPIPK | 6

biological target: ScPex13; test: as above
How it was run: as §1

Binder | SPOT peptide array binding signal intensity
VNIPSPSSSPPPIPK | ≤ 0

biological target: ScRvs167; test: as above
How it was run: as §1

Binder | SPOT peptide array binding signal intensity
VNIPSPSSSPPPIPK | ≤ 0

biological target: ScSho1; test: as above
How it was run: as §1

Binder | SPOT peptide array binding signal intensity
VNIPSPSSSPPPIPK | 1.5

biological target: ScSla1-D1-D2; test: as above
How it was run: as §1

Binder | SPOT peptide array binding signal intensity
VNIPSPSSSPPPIPK | 2.5

biological target: ScSla1-D3; test: as above
How it was run: as §1

Binder | SPOT peptide array binding signal intensity
VNIPSPSSSPPPIPK | ≤ 0

biological target: SpAbp1-D1; test: as above
How it was run: as §1

Binder | SPOT peptide array binding signal intensity
VNIPSPSSSPPPIPK | 1

biological target: SpBbc1; test: as above
How it was run: as §1

Binder | SPOT peptide array binding signal intensity
VNIPSPSSSPPPIPK | ≤ 0

biological target: SpBzz1-D1; test: as above
How it was run: as §1

Binder | SPOT peptide array binding signal intensity
VNIPSPSSSPPPIPK | 80.5

biological target: SpBzz1-D2; test: as above
How it was run: as §1

Binder | SPOT peptide array binding signal intensity
VNIPSPSSSPPPIPK | ≤ 0

biological target: SpCyk3; test: as above
How it was run: as §1

Binder | SPOT peptide array binding signal intensity
VNIPSPSSSPPPIPK | 1

biological target: SpHof1; test: as above
How it was run: as §1

Binder | SPOT peptide array binding signal intensity
VNIPSPSSSPPPIPK | ≤ 0

biological target: SpHof1-2; test: as above
How it was run: as §1

Binder | SPOT peptide array binding signal intensity
VNIPSPSSSPPPIPK | ≤ 0

biological target: SpHof1-3; test: as above
How it was run: as §1

Binder | SPOT peptide array binding signal intensity
VNIPSPSSSPPPIPK | ≤ 0

biological target: SpHse1; test: as above
How it was run: as §1

Binder | SPOT peptide array binding signal intensity
VNIPSPSSSPPPIPK | 43

biological target: SpLsb1; test: as above
How it was run: as §1

Binder | SPOT peptide array binding signal intensity
VNIPSPSSSPPPIPK | ≤ 0

biological target: SpLsb4; test: as above
How it was run: as §1

Binder | SPOT peptide array binding signal intensity
VNIPSPSSSPPPIPK | ≤ 0

biological target: SpMyo1; test: as above
How it was run: as §1

Binder | SPOT peptide array binding signal intensity
VNIPSPSSSPPPIPK | 1720

biological target: SpNbp2; test: as above
How it was run: as §1

Binder | SPOT peptide array binding signal intensity
VNIPSPSSSPPPIPK | ≤ 0

biological target: SpPex13; test: as above
How it was run: as §1

Binder | SPOT peptide array binding signal intensity
VNIPSPSSSPPPIPK | 1.5

biological target: SpRvs167; test: as above
How it was run: as §1

Binder | SPOT peptide array binding signal intensity
VNIPSPSSSPPPIPK | ≤ 0

biological target: SpSla1-D1-D2; test: as above
How it was run: as §1

Binder | SPOT peptide array binding signal intensity
VNIPSPSSSPPPIPK | 2

biological target: SpSla1-D3; test: as above
How it was run: as §1

Binder | SPOT peptide array binding signal intensity
VNIPSPSSSPPPIPK | 2

— the supplement of paper PMC4466140
